Source: PubChem BioAssay (NCI)
About 79,000 compounds went through this panel and 15% of them were active in at least one assay; those are over-represented in the sample as a whole. Activity calls are given as the source filed them. Rule as the data show it: active = growth inhibition above about 70%; inactive = the rest.

How the values were obtained:
[1] = NCI Yeast Anticancer Drug Screen. Data for the rad52 strain (AID 147);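 also: 0% = growth of vehicle-treated control cultures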; conditions: S. cerevisiae rad52 mutant growth inhibition, stronger effect = higher value
Method in brief: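 Yeast strain carrying a DNA damage repair alteration was exposed to test compounds. Growth inhibition was measured relative to vehicle-treated controls.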

[2] = NCI Yeast Anticancer Drug Screen. Data for the wt1 strain (AID 149);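 also: 0% = growth of vehicle-treated wt1 cultures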; conditions: S. cerevisiae wt1 strain (SPY 50644) growth inhibition, stronger effect = higher value
Method in brief: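 wt1 yeast, compound-treated; % growth inhibition vs vehicle control.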

[3] = NCI Yeast Anticancer Drug Screen. Data for the rad50EPP+ strain (AID 151);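 also: 0% = growth of vehicle-treated control cultures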; conditions: S. cerevisiae rad50 mutant strain, stronger effect = higher value
Method in brief: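 Yeast strain carrying rad50 alteration (rad50EPP+) exposed to compounds; growth inhibition measured relative to vehicle-treated controls.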

[4] = NCI Yeast Anticancer Drug Screen. Data for the rad50 strain (AID 155);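 also: 0% = growth of vehicle-only cultures of the same strain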; conditions: S. cerevisiae rad50 strain growth inhibition, stronger effect = higher value
Method in brief: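 Genetically altered yeast (DNA repair pathway); compound treatment; growth inhibition vs vehicle ctrl.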

[5] = NCI Yeast Anticancer Drug Screen. Data for the mec2-1 strain (AID 157); conditions: S. cerevisiae mec2-1 strain, stronger effect = higher value
Method in brief: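 mec2-1 yeast strain, carrying an alteration in DNA damage repair or cell cycle control, was exposed to compounds; growth inhibition was measured relative to vehicle-treated controls.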

[6] = NCI Yeast Anticancer Drug Screen. Data for the rad14 strain (AID 159);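 also: 0% = growth of vehicle-treated control cultures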; conditions: S. cerevisiae rad14 strain growth inhibition, stronger effect = higher value
Method in brief: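 Test compounds were applied to a repair-deficient yeast strain. Its growth was then compared with that of cultures given vehicle alone, and inhibition was expressed relative to those controls.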

[7] = NCI Yeast Anticancer Drug Screen. Data for the sgs1 mgt1 strain (AID 161);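 also: 0% = growth of cultures given vehicle only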; conditions: S. cerevisiae sgs1 mgt1 strain, stronger effect = higher value
Method in brief: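 Yeast cells carrying a defined DNA-repair defect were exposed to test compounds. Growth inhibition was measured relative to vehicle-treated controls.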

[8] = NCI Yeast Anticancer Drug Screen. Data for the CLN2oe strain (AID 163);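 also: 0% = growth of vehicle-only control cultures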; conditions: S. cerevisiae CLN2oe strain, stronger effect = higher value
Method in brief: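 Yeast cells carrying a defined cell-cycle control alteration were exposed to test compounds. Growth inhibition was scored against vehicle-treated control cultures.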

[9] = NCI Yeast Anticancer Drug Screen. Data for the cln2 rad14 strain (AID 165);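 also: 0% = growth equal to vehicle treated cultures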; conditions: S. cerevisiae cln2 rad14 strain, stronger effect = higher value
Method in brief: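 Yeast carrying cln2 and rad14 alterations (cell cycle control and DNA damage repair) were exposed to compounds. Growth inhibition was measured against vehicle-treated controls.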

[10] = NCI Yeast Anticancer Drug Screen. Data for the bub3 strain (AID 167); conditions: S. cerevisiae bub3 mutant strain, stronger effect = higher value
Method in brief: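 Yeast carrying a defined mutation is treated with each compound, and growth is compared with that of vehicle-exposed cells to give inhibition.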

[11] = NCI Yeast Anticancer Drug Screen. Data for the wt2 strain (AID 169);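 also: 0% = growth of vehicle-treated yeast cultures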; conditions: S. cerevisiae wt2 strain growth inhibition, stronger effect = higher value
Method in brief: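 Yeast cells were exposed to test compounds, and growth inhibition was measured relative to vehicle-treated controls.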

[12] = NCI Yeast Anticancer Drug Screen. Data for the mlh1 strain (AID 171);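 also: 0% = growth of vehicle-treated control cultures of the same strain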; conditions: S. cerevisiae mlh1 strain growth inhibition, stronger effect = higher value
Method in brief: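 Yeast carrying a defined genetic alteration in DNA damage repair or cell cycle control were exposed to test compounds. Growth inhibition was measured relative to vehicle-treated controls.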

[13] = NCI Yeast Anticancer Drug Screen. Data for the sgs1 strain (AID 173);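 also: 0% = growth of vehicle-only control cultures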; conditions: S. cerevisiae sgs1 mutant, stronger effect = higher value
Method in brief: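 Yeast mutant strains carrying defined defects in DNA damage repair or cell cycle control were exposed to test compounds. Growth inhibition was scored against vehicle-treated controls.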

[14] = NCI Yeast Anticancer Drug Screen. Data for the mlh1 rad18 strain (AID 175); conditions: S. cerevisiae mlh1 rad18 strain growth inhibition, stronger effect = higher value
Method in brief: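 Growth inhibition of the yeast strain was measured after compound exposure and expressed relative to vehicle-treated controls. The strain carries defined defects in DNA damage repair.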

[15] = NCI Yeast Anticancer Drug Screen. Data for the rad18 strain (AID 177); conditions: S. cerevisiae rad18 mutant growth inhibition, stronger effect = higher value
Method in brief: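 Yeast carrying a defined DNA damage repair alteration were exposed to compounds. Growth inhibition was expressed relative to vehicle-treated controls.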

[16] = at 5.0 µM (retest, dose inferred, filed as 0.5)
[17] = at 50.0 µM (retest, dose inferred, filed as 5.0)

Measured: growth inhibition

CCOP1(=O)C=C(Sc2ccc([N+](=O)[O-])cc2[N+](=O)[O-])C(C)(C)O1 (stereo unspecified)
active: [1]; at 100.0 µM 84% | [4]; at 100.0 µM 83% | [5]; at 100.0 µM 87% | [10]; at 100.0 µM 92% | [11]; at 100.0 µM 72% | [12]; at 100.0 µM 83% | [13]; at 100.0 µM 84%
inactive: [1]; at 1.2 µM 2% | [1]; at 3.7 µM 6% | [1]; at 11.0 µM 16% | [1]; at 33.0 µM 39% | [2]; at 1.2 µM 2% | [2]; at 3.7 µM 2% | [2]; at 11.0 µM 6% | [2]; at 33.0 µM 4% | [2]; at 100.0 µM 31% | [3]; at 1.2 µM -4% | [3]; at 3.7 µM -3% | [3]; at 11.0 µM -2% | [3]; at 33.0 µM 13% | [3]; at 100.0 µM 53% | [4]; at 1.2 µM 2% | [4]; at 3.7 µM 9% | [4]; [16] 28% | [4]; at 11.0 µM 16% | [4]; at 33.0 µM 37% | [4]; [17] 40% | [4]; at 50.0 µM 51.4% | [5]; at 1.2 µM 7% | [5]; at 3.7 µM 12% | [5]; [16] 27% | [5]; at 11.0 µM 18% | [5]; at 33.0 µM 41% | [5]; [17] 41% | [5]; at 50.0 µM 8.65% | [6]; at 1.2 µM 1% | [6]; at 3.7 µM 3% | [6]; at 11.0 µM 9% | [6]; at 33.0 µM 20% | [6]; at 100.0 µM 43% | [7]; [16] 23% | [7]; [17] 38% | [7]; at 50.0 µM 33% | [8]; at 1.2 µM 3% | [8]; at 3.7 µM 0% | [8]; at 11.0 µM 1% | [8]; at 33.0 µM 11% | [8]; at 100.0 µM 37% | [9]; [16] 7% | [9]; [17] 44% | [9]; at 50.0 µM 26.1% | [10]; at 1.2 µM 5% | [10]; at 3.7 µM 7% | [10]; [16] 11% | [10]; at 11.0 µM 16% | [10]; at 33.0 µM 40% | [10]; [17] 31% | [10]; at 50.0 µM 1.9% | [11]; at 1.2 µM 4% | [11]; at 3.7 µM 8% | [11]; at 11.0 µM 12% | [11]; at 33.0 µM 25% | [12]; at 1.2 µM 3% | [12]; at 3.7 µM 7% | [12]; at 11.0 µM 14% | [12]; at 33.0 µM 31% | [13]; at 1.2 µM 3% | [13]; at 3.7 µM 6% | [13]; at 11.0 µM 13% | [13]; at 33.0 µM 37% | [14]; [16] 25% | [14]; [17] 60% | [14]; at 50.0 µM 42.2%

CCCCCCCCCCCCCCCCCCNC(=S)/N=C\C1=C(O)c2ccccc2C1=O
active: [4]; [17] 86% | [7]; at 50.0 µM 71% | [10]; [17] 84%
inactive: [1]; at 1.2 µM 17% | [1]; at 3.7 µM 4% | [1]; at 11.0 µM 12% | [1]; at 33.0 µM 17% | [1]; at 100.0 µM 19% | [2]; at 1.2 µM -44% | [2]; at 3.7 µM -2% | [2]; at 11.0 µM -5% | [2]; at 33.0 µM -5% | [2]; at 100.0 µM -3% | [3]; at 1.2 µM -6% | [3]; at 3.7 µM 7% | [3]; at 11.0 µM 26% | [3]; at 33.0 µM 42% | [3]; at 100.0 µM 60% | [4]; at 1.2 µM -1% | [4]; at 3.7 µM 0% | [4]; [16] 5% | [4]; at 11.0 µM 0% | [4]; at 33.0 µM 4% | [4]; at 50.0 µM 60% | [4]; at 100.0 µM 9% | [5]; at 1.2 µM -3% | [5]; at 3.7 µM -1% | [5]; [16] -16% | [5]; at 11.0 µM -5% | [5]; at 33.0 µM 2% | [5]; [17] 37% | [5]; at 50.0 µM 36.7% | [5]; at 100.0 µM 2% | [6]; at 1.2 µM 0% | [6]; at 3.7 µM 3% | [6]; at 11.0 µM 7% | [6]; at 33.0 µM 10% | [6]; at 100.0 µM 11% | [7]; [16] -13% | [7]; [17] 18% | [8]; at 1.2 µM -10% | [8]; at 3.7 µM -7% | [8]; at 11.0 µM -5% | [8]; at 33.0 µM -13% | [8]; at 100.0 µM -4% | [9]; [16] 33% | [9]; [17] -10% | [9]; at 50.0 µM 25.7% | [10]; at 1.2 µM -5% | [10]; at 3.7 µM -9% | [10]; [16] -2% | [10]; at 11.0 µM -4% | [10]; at 33.0 µM -3% | [10]; at 50.0 µM 69.7% | [10]; at 100.0 µM 52% | [11]; at 1.2 µM -2% | [11]; at 3.7 µM -2% | [11]; at 11.0 µM 1% | [11]; at 33.0 µM 13% | [11]; at 100.0 µM 36% | [12]; at 1.2 µM -1% | [12]; at 3.7 µM -1% | [12]; at 11.0 µM -3% | [12]; at 33.0 µM -2% | [12]; at 100.0 µM -1% | [13]; at 1.2 µM 0% | [13]; at 3.7 µM 6% | [13]; at 11.0 µM 13% | [13]; at 33.0 µM 15% | [13]; at 100.0 µM 30% | [14]; [16] -13% | [14]; [17] 63% | [14]; at 50.0 µM 53% | [15]; at 1.2 µM 8% | [15]; at 3.7 µM 11% | [15]; at 11.0 µM 22% | [15]; at 33.0 µM 30% | [15]; at 100.0 µM 26%
